The results in this text go back to PubChem BioAssay (NCATS).

A short description of test [1]: AP1 Signaling Pathway (AID 357; active = well fitted curve in either direction with a large enough effect, not every such curve was filed as active;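 also: ME-180 reporter cells stimulated with EGF at its EC50 level; % is scaled to controls: 0 for no effect and ±100 for the full control effect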). The following applies: ME-180 AP-1-bla reporter, EGF-induced, beta-lactamase ratio, 5 h; at 7.69 µM (top of the series) unless noted. The method in brief: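 In this screen, ME-180 cells in Opti-MEM with 0.5% dialyzed FBS received EC50 EGF and compound titrations for 5 h. AP-1 reporter beta-lactamase was detected via CCF4 ratio, giving AC50 for positive and negative modulators.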

For test [2], the target named is Cytochrome P450 1A2 (Homo sapiens) (UniProt P05177). The test can be described thus: p450-cyp1a2 (AID 410; calls by dose curve; also: potency is read from the fitted curve at half-maximal effect;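 as to activity change, negative = inhibition: -100% = full effect of reference inhibitor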). The essentials: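 Read-out is luminescence from luciferin produced by CYP1A2 demethylation of Luciferin-ME (100uM, at Km). Detection reagent stopped the 60 min NADPH-dependent reaction; signals were normalized to 57 uM furafylline.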
Test [3] can be described thus: NFAT Signaling Pathway (AID 444; active = well fitted curve in either direction with a large enough effect, not every such curve was filed as active;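 also: carbachol stimulus at about its EC50 of 1 µM final; % is scaled to controls: 0 for no effect and ±100 for the full control effect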). The following applies: Jurkat NFAT-bla M1, carbachol, beta-lactamase ratio, 5 h; at 7.69 µM (top of the series) unless noted. The method in brief: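 Read-out: CCF4 FRET ratio (460 nm/530 nm) after 1 h RT dye loading, used for %activity and AC50 from titration series. Cells: Jurkat NFAT-β-lactamase/M1 line, treated with compound plus 1 uM carbachol for 5 h, 37 °C.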

Test [4] addresses Glucocorticoid receptor (Homo sapiens) (UniProt P04150). In words: GR-GFP Redistribution (AID 450;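 active = compounds whose dose series gives a full or clear partial fitted curve of increased nuclear translocation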; also: potency is read from the fitted curve at half-maximal effect). The settings on record: U2OS GR-GFP nuclear translocation, laser cytometry, 2 h.
Test [5] shares this target. The test can be described thus: GR-EFC Redistribution (AID 451; calls by dose curve; also: potency is read from the fitted curve at half-maximal effect). The settings on record: CHO-K1 GR-EFC translocation, beta-gal luminescence, 2 h. The essentials: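 Translocation of GR-ED fusion to nuclear EA restores b-gal, read by luminescence after 1 h room-temperature detection. Engineered CHO-K1 biosensor cells, 1,000/well, exposed 2 h at 37 C to titrations up to 46 uM final.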

In test [6] the target is Mitogen-activated protein kinase 10 (Mus musculus) (UniProt Q61831). In words: JNK3 AlphaScreen Assay (AID 530; active = well fitted curve in either direction with a large enough effect, not every such curve was filed as active;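 also: kinase came from lysate of stimulated human HepG2 cells; signal reports phosphorylation of biotinylated GST-cJun 1-79 at Ser73 with 10 µM ATP; % is scaled to controls: 0 for no effect and ±100 for the full control effect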). The essentials: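 Kinase buffer: 20 mM Tris-HCl pH 7.6, 10 mM MgCl2, 1 mM DTT, 0.1 mM Na3VO4, 0.01% Tween-20; ATP 10 uM. Substrate biotin-GST-cJun(1-79), enzyme from activated HepG2 lysates. Detection by Ser73 phospho-antibody AlphaScreen.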
In general terms: Alpha assays give light when donor and acceptor beads are brought close together.

Test [7] has as its target 3',5'-cyclic-AMP phosphodiesterase 4B (Homo sapiens) (UniProt Q07343). The test can be described thus: qHTS Assay for Inhibitors of PDE-IV (AID 607; active = well fitted activation curve with a large enough effect in the main read-out, with a control signal flat, not every such curve was filed as active; also: % of control where 0% means no effect). The method in brief: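 Live HEK293 cells with a modified cyclic nucleotide-gated (CNG) channel report intracellular cAMP via membrane-potential dye fluorescence (ex 535/em 590 nm). Endogenous PDE-IV was targeted. Compounds were tested at up to 22.9 uM final; RO 20-1724 100 uM served as control.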

The target in test [8] is Guanine nucleotide-binding protein G(i) subunit alpha-1 (Homo sapiens) (UniProt P63096). The test can be described thus: qHTS Assay for Inhibitors of RGS12 GoLoco Motif Activity (Green Fluorophore) (AID 879).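 Also: 0% = labeled peptide with Gαi1 and full inhibition = labeled peptide alone without protein; negative values mean loss of peptide binding seen as reduced polarization.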 The essentials: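 A drop in FITC polarization marked displacement of the FITC-tagged RGS12 GoLoco peptide (10 nM) from Gαi1 (50 nM). Compounds were incubated 10 min at room temperature in Tris pH 7.5 buffer containing 150 mM NaCl, 0.1 mM GDP and 0.05% NP40; unlabeled peptide titration served as control.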

Test [9] is described as follows: qHTS Assay for Identification of Small Molecule Antagonists for NFkB Signaling Pathway (AID 895; active = well fitted inhibition curve with a large enough effect in the signal ratio, with a control signal flat, not every such curve was filed as active; the % refers to the signal ratio; also: potency is read from the fitted curve at half-maximal effect). The essentials: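 Beta-lactamase reporter read-out (460 and 530 nm emission ratio, 405 nm excitation, 2 hrs substrate loading RT) after 5 hr stimulation with 10 pM TNF alpha in compound-treated NFkB-bla ME-180 cells in low-serum medium.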
Background: Quantitative high-throughput screening tests each substance at several concentrations.

A short description of test [10]: qHTS Assay for Identification of Small Molecule Agonists for Thrombopoietin (TPO) Signaling Pathway (AID 917). Also: % is scaled to controls: 0 for no effect and ±100 for the full control effect. The method in brief: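 Quantitative HTS for pathway activators: compounds were pin-transferred onto IL-3-starved Ba/F3 cells expressing human TPO receptor, TPO was added at its EC50 (26 pM final), and after 24 hrs at 37 C reporter luciferase was measured.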

Test [11] addresses Muscarinic acetylcholine receptor M1 (Rattus norvegicus) (UniProt P08482). In words: qHTS Assay for Antagonists of Acetylcholine Muscarinic M1 Receptor: Measurement of IP-One Response (AID 944). Also: nearly all actives have a fitted effect of over 75% in size. The method in brief:
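Antagonism was measured as loss of carbachol-driven (EC80) IP1 accumulation in CHO cells carrying rat M1, using a homogeneous IP-One TR-FRET kit read at 620 and 665 nm.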

Test [12] deals with Pyruvate kinase (Leishmania mexicana) (UniProt Q27686). In words: qHTS Validation Assay for Inhibitors of Leishmania Mexicana Pyruvate Kinase (AID 945).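 Also: 0% = DMSO only neutral control wells.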 The essentials:
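The enzyme is a highly purified E451W mutant of LmPYK used at 0.2 nM. It converts 0.5 mM PEP and 0.1 mM ADP over 1 h at room temperature; product ATP is quantified by luciferase luminescence relative to DMSO controls.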

The target of test [13] is Alpha-galactosidase A (Homo sapiens) (UniProt P06280). The test can be described thus: Counterscreen for Glucocerebrosidase Inhibitors: qHTS Assay for Human alpha-Galactosidase at pH 4.5 (AID 992). Also: 0% is about no effect. The method in brief:
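Each compound is preincubated briefly with 2 nM enzyme before substrate addition (80 uM); plates then sit 20 min at ambient temperature, are quenched with 1M NaOH/1M glycine, and read fluorometrically.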
In general terms: The purpose of a counterscreen is to sort out artefacts and off-target activity.

In test [14] the target is alpha-glucosidase (Oryza sativa, rice) (UniProt Q653V4). In words: Counterscreen for Glucocerebrosidase Inhibitors: qHTS Assay for Rice alpha-Glucosidase at pH 5.0 (AID 997).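 Also: 0% = full activity with enzyme and -100% = basal without enzyme.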 The method in brief: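 Endpoint fluorogenic assay at pH 5.0: compounds (0.7 nM to 77 uM) titrated against 4 nM rice enzyme and 400 uM 4-MU-alpha-glucoside for 20 min at room temperature; NaOH/glycine stop, read ex 365/em 440 nm, Hill-fitted AC50.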

Test [15] addresses Cytochrome P450 3A4 (Homo sapiens) (UniProt P08684). The test can be described thus: qHTS Assay for Inhibitors and Substrates of Cytochrome P450 3A4 (AID 884). Also: % is scaled to controls: 0 for no effect and ±100 for the full control effect; nearly all actives have a fitted effect of over 50% in size. The method in brief:
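Luminescent readout of luciferin produced by CYP3A4 (20 nM) dealkylation of Luciferin-PPXE, 25 uM (its KM). NADPH-driven reaction ran 60 min at RT after 10 min compound preincubation; data scaled to 57 uM ketoconazole as 100% inhibition.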

Test [16] has as its target Muscarinic acetylcholine receptor M1 (Rattus norvegicus) (UniProt P08482). The test can be described thus: qHTS Assay for Antagonists of Acetylcholine Muscarinic M1 Receptor: Kinetic Measurement of Intracellular Calcium Response (AID 943).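 Also: Fluo-4 calcium signal as peak divided by basal fluorescence over 4 min; nearly all actives have a fitted effect of over 75% in size.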 The method in brief:
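Quantitative HTS in CHO-M1 (rat receptor) cells: 10 min compound exposure ahead of 100 nM carbachol, Fluo-4 fluorescence followed 4 min, value expressed as peak-to-basal ratio.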

Test [17] can be described thus: Stat Signaling Pathway (AID 446; active = well fitted curve in either direction with a large enough effect, not every such curve was filed as active). The following applies: ME-180 (cervical carcinoma) SIE beta-lactamase reporter, IL-6 stimulated, 5 h; at 7.69 µM (top of the series) unless noted. The essentials: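 Overnight-plated ME-180 cells bearing a STAT Inducible Element beta-lactamase reporter; 5 h co-exposure to compound and 40 pM IL-6; values normalized to 300 pM IL-6 and 125 nM JAK inhibitor controls.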

In test [18] the target is Cytochrome P450 2C9 (Homo sapiens) (UniProt P11712). The test can be described thus: qHTS Assay for Inhibitors and Substrates of Cytochrome P450 2C9 (AID 883). Also: % is scaled to controls: 0 for no effect and ±100 for the full control effect; nearly all actives have a fitted effect of over 60% in size. The essentials: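 Luminescent read-out of deoxyluciferin hydroxylation, normalized to 57uM sulphaphenazole (AC100). Reaction: 10nM enzyme, 100uM Luciferin-H (equal to KM), 25mM KPO4, 10 min compound preincubation, then 60 min with NADPH regeneration, both at 37C.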

For test [19], the target named is Cytochrome P450 2D6 (Homo sapiens) (UniProt P10635). The test can be described thus: qHTS Assay for Inhibitors and Substrates of Cytochrome P450 2D6 (AID 891).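 Also: luciferin methyl ether substrate demethylated by CYP2D6 with NADPH regeneration; % is scaled to controls: 0 for no effect and ±100 for the full control effect; nearly all actives have a fitted effect of over 60% in size.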 The method in brief: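 Luminescent read-out of luciferin formed by 5 nM human CYP2D6 demethylating 30 uM Luciferin-ME EGE (Km level) over 60 min at room temperature after NADPH regeneration addition. Data normalized to full inhibition by 1.43 uM quinidine.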

For test [20], the target named is Cytochrome P450 2C19 (Homo sapiens) (UniProt P33261). In words: qHTS Assay for Inhibitors and Substrates of Cytochrome P450 2C19 (AID 899). Also: % is scaled to controls: 0 for no effect and ±100 for the full control effect; nearly all actives have a fitted effect of over 60% in size. The method in brief: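 Luminescence readout of luciferin formed from 10uM Luciferin-H EGE (KM level) by 5 nM CYP2C19 in 50mM KPO4. 60 min NADPH-driven reaction at 37C after 10 min compound preincubation; data scaled to 57uM ketoconazole inhibition.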

Test [21] has as its target Pyruvate kinase PKM (Homo sapiens) (UniProt P14618). The test can be described thus: qHTS Assay for Activators of Human Muscle Pyruvate Kinase (AID 954; active = well fitted curve in the direction sought with a large enough effect, not every such curve was filed as active;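 also: 0% = uninhibited enzyme and -100% = no enzyme or full thiadiazolimine inhibition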). The essentials:
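Screening used highly purified human pyruvate kinase M2 under submaximal activity, with PEP at its Km and ADP below Km. After an hour at room temperature, ATP was read by luciferase luminescence.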

Structures are written as SMILES. Values without a mark were called inactive. Results filed as inconclusive are left out. Activity calls are given as the source filed them. Unless noted, calls follow the shape of the dose curve; as a rule, active = well fitted curve in the direction sought with a large enough effect; inconclusive = small, poorly fitted or top-dose-only effect, or another doubt; inactive = no such curve, though single readings can be large; an effect the other way counts as inactive or inconclusive.

Cytochrome P450 1A2 (Homo sapiens), sequence (P05177 whole entry, looked up): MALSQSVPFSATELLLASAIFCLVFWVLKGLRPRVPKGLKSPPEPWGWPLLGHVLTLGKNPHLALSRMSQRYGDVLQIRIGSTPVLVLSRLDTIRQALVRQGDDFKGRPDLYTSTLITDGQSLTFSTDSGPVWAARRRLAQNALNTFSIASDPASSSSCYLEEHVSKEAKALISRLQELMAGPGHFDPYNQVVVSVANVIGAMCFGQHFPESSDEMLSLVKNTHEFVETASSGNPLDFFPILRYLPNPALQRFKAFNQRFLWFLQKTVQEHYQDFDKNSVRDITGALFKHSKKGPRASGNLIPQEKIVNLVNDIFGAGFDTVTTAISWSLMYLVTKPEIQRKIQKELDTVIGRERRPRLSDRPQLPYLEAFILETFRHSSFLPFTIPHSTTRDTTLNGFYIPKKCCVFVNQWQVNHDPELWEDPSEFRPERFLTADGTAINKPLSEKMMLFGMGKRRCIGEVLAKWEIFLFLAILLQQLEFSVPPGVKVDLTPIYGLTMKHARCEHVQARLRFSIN
3',5'-cyclic-AMP phosphodiesterase 4B (Homo sapiens), sequence (Q07343 whole entry, looked up): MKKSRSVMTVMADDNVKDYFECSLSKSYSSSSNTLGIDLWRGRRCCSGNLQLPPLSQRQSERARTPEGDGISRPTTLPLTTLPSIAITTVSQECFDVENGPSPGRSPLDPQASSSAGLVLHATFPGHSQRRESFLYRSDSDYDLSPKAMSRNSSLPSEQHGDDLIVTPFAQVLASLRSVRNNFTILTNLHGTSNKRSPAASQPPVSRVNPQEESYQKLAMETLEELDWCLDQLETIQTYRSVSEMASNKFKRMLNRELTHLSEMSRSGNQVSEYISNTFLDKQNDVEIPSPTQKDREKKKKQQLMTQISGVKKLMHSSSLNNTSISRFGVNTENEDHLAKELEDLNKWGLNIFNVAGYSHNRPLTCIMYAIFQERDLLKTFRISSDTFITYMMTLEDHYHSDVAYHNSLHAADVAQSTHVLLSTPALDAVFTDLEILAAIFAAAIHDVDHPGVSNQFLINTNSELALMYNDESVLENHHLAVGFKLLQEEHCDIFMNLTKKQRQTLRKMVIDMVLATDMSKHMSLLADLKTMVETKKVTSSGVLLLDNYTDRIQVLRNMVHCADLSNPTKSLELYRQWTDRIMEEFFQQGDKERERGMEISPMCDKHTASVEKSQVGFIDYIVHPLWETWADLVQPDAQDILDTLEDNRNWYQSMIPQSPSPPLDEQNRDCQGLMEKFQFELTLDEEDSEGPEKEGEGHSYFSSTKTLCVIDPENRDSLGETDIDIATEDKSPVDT
Alpha-galactosidase A (Homo sapiens), sequence (P06280 whole entry, looked up): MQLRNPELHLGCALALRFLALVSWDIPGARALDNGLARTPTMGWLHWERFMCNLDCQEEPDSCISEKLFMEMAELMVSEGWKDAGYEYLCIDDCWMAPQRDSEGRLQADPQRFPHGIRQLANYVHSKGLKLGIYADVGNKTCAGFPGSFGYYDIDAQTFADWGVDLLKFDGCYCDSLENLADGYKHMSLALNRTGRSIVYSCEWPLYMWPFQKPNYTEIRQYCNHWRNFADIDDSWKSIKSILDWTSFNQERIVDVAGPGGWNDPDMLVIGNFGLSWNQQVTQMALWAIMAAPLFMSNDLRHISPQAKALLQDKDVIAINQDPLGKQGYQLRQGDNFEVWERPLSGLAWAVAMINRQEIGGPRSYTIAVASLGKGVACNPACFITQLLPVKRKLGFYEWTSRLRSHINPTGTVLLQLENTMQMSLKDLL
Pyruvate kinase (Leishmania mexicana), sequence (Q27686 2-499 E452W): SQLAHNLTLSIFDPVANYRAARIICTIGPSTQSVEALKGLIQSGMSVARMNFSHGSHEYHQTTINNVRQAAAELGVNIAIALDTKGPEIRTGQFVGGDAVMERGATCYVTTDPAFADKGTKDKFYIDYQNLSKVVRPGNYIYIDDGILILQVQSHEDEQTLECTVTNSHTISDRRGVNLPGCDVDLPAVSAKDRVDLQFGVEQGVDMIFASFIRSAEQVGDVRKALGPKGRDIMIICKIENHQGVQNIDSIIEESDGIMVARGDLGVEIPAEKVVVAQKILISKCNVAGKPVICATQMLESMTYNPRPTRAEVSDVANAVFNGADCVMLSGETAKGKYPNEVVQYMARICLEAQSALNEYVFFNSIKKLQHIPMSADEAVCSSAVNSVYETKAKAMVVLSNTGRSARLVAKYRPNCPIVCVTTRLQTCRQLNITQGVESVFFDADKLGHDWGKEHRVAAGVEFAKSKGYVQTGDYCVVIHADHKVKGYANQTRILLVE
Glucocorticoid receptor (Homo sapiens), sequence (P04150 whole entry, looked up, the tested form may be a part): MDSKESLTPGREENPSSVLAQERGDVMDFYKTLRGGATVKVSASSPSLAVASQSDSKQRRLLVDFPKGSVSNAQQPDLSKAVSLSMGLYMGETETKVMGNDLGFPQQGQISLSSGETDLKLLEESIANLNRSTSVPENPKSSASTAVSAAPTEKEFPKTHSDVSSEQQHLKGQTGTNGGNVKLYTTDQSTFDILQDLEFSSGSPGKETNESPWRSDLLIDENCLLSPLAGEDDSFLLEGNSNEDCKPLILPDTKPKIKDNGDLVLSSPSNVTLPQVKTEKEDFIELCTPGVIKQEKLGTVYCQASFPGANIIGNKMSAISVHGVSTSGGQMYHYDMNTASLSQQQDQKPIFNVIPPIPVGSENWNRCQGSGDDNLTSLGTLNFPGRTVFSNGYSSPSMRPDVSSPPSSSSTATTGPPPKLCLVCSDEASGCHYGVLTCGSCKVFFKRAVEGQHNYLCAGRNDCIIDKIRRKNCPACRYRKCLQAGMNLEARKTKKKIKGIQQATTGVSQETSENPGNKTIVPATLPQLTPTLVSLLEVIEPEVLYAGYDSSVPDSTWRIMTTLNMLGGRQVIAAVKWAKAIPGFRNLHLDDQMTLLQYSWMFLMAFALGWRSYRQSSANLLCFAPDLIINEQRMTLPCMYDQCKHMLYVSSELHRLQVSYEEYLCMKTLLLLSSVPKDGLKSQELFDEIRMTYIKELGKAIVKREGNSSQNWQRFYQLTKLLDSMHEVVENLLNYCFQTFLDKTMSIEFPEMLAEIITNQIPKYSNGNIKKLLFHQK
Muscarinic acetylcholine receptor M1 (Rattus norvegicus), sequence (P08482 whole entry, looked up): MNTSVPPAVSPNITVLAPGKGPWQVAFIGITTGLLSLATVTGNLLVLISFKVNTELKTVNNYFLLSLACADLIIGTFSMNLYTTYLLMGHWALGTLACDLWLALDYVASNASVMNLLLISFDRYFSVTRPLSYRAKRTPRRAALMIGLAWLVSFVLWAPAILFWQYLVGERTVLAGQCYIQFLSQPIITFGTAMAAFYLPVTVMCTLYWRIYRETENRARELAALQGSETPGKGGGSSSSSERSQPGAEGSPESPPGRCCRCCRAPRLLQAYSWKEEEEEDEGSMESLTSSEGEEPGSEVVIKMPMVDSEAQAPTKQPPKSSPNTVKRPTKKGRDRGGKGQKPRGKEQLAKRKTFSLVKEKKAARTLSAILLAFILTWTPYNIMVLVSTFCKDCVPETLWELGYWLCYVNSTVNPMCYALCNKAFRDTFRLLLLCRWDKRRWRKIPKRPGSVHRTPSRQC
Cytochrome P450 2C19 (Homo sapiens), sequence (P33261 whole entry, looked up): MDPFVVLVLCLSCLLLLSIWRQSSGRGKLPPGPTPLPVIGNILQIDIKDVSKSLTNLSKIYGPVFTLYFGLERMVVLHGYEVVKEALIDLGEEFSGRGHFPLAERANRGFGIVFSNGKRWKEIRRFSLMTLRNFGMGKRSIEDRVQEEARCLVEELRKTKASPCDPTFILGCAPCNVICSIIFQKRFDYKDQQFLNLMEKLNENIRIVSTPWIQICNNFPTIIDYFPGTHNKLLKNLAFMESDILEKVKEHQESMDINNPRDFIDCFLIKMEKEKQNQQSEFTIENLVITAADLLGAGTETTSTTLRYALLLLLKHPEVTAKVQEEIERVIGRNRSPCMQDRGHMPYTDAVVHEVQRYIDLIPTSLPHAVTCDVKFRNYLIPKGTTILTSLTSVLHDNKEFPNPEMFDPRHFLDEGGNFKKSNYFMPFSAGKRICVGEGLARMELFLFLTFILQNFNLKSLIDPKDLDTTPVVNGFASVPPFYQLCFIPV
Guanine nucleotide-binding protein G(i) subunit alpha-1 (Homo sapiens), sequence (P63096 whole entry, looked up): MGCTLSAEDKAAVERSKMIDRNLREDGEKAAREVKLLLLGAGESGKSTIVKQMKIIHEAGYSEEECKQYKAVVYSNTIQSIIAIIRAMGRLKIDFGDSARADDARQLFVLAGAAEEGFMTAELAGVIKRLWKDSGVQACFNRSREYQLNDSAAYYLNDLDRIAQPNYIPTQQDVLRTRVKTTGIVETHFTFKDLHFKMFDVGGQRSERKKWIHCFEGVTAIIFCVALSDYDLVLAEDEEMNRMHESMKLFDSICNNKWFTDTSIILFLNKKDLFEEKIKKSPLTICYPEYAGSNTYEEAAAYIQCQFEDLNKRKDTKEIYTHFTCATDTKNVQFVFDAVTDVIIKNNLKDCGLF
Cytochrome P450 2D6 (Homo sapiens), sequence (P10635 whole entry, looked up): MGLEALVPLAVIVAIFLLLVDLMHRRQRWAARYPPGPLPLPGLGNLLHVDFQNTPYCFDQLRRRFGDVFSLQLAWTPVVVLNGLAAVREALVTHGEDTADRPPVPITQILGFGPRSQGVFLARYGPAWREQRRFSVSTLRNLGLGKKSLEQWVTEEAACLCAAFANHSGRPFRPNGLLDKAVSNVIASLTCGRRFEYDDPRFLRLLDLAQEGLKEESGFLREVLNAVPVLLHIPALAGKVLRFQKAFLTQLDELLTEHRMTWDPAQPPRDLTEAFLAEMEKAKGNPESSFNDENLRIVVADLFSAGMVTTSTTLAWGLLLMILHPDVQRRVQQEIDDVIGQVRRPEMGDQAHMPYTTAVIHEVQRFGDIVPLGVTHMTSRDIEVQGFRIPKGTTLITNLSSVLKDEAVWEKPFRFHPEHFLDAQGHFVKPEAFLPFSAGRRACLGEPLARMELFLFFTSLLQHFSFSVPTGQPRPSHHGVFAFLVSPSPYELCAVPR

`C=C(C)[C@@H]1CC=C(C(=O)O)CC1`: the activity change, negative = inhibition in [1] was 3.75% [at 38 µM]; in [3] it was -3.51% [at 38 µM]. In addition, the Potency entry in test [2], in test [6], in [7], in [9], in [11] and in [14] was “inactive” throughout. The Potency in [4] and in [5] was above 46 µM throughout. For the same compound, the call in test [8], in test [10], in test [12] and in test [13] was inactive.

For `C=CCN1CCc2c(cc(O)c(O)c2Cl)[C@H](c2ccccc2)C1`, the activity change, negative = inhibition in test [1] is -17.1% [at 38 µM]; in [3], -17.9% [at 38 µM]. Moreover, the Potency in test [2] was 20 µM (active); in [4] it was above 46 µM; in test [5], above 46 µM; in test [9], 12.6 µM (active). In addition, the Potency result in [6], in [7], in [15], in test [11] and in [14] was “inactive” each time. Also, the outcome in [12] and in test [13] was inactive.

Consider `CNC(=O)[C@@H]1O[C@@H](n2cnc3c(N)ncnc32)[C@@H](O)[C@H]1O`, for which the activity change, negative = inhibition in test [1] is -10.7% [at 38 µM]; in test [3], 6.42% [at 38 µM]. Also, the Potency result in test [2], in test [6], in test [16] and in test [14] was “inactive” in each case. Besides, the Potency in test [4] and in test [5] was above 46 µM throughout. In addition, the compound was called inactive in [10], in test [12] and in test [13].

For the compound `O=c1[nH]c(=O)n([C@H]2C[C@H](O)[C@H](CO)O2)cc1Br`, the values for the activity change, negative = inhibition in [1] and in test [3] were 14.9% [at 38 µM] and 2.6% [at 38 µM], respectively. Moreover, the Potency result in test [2], in test [6], in test [7], in test [18], in test [19] and in [20] was “inactive” throughout. Besides, in test [17], the activity, negative = inhibition was 4.48% [at 38 µM].

`CCCC(c1cc(C(C)(C)C)c(O)cc1C)c1cc(C(C)(C)C)c(O)cc1C`: the results for the activity change, negative = inhibition in test [1] and in [2] were 28.1% and -12.3% [at 2.29 µM], respectively. The activity, negative = inhibition in [17] was 4.1%. Also, the values for the Potency in test [4] and in [5] were above 46 µM and above 9.22 µM, respectively. Further, the Potency result in [6] and in [7] was “inactive” each time.

Consider `CCC[C@@H]1O[C@@H]2C[C@@H]3[C@@H]4CCC5=CC(=O)C=C[C@@]5(C)[C@H]4[C@H](O)C[C@@]3(C)[C@@]2(C(=O)CO)O1`, for which the activity change, negative = inhibition in [1] is 8.13% [at 38 µM]; in test [3], 9.04% [at 38 µM]. The Potency entry in test [2], in test [6], in test [7], in test [19] and in [20] was “inactive” each time. Further, in test [17], the activity, negative = inhibition was 6.66% [at 38 µM].

As to `COc1c2c(nc3ccccc13)O[C@@H]([C@@](C)(O)CO)C2`, the activity change, negative = inhibition was -14.5% [at 38 µM] in test [1] and -2.6% [at 38 µM] in test [3]. Also, the Potency in test [2] is 15.8 µM (active); in [4] it was above 46 µM; in test [5], above 46 µM. In addition, the Potency entry in [6], in test [7], in test [9], in [16], in test [11] and in test [14] was “inactive” in each case. Further, the compound was called inactive in test [8], in [12], in test [21] and in test [13].
